This excerpt belongs to a sample that is enriched for hits.
miR-122 inh: raises miR-122 sensor activity in Huh7 cells. Huh7 psiCHECK-miR122 Renilla luciferase sensor, 48 h. activation, % at 12.5 µM. 340,000 compounds, 0.14% hits;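 active = mean activation of 30% or more, with every replicate also reaching 30%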;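 also: 0% = median of neutral control wells and 100% = median of positive control wells; higher luciferase signal means stronger suppression of miR-122 activity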
* = called active by the depositor.

SMILES	miR-122 inh
C[C@H]1CN([C@@H](C)CO)C(=O)c2cc(C#Cc3ccccn3)cnc2O[C@H]1CN(C)C(=O)CCN1CCCCC1	2
CO[C@@H]1CN(C)C(=O)c2cc(NC(=O)c3nc4ccccc4s3)ccc2OC[C@H](C)N(Cc2ccncc2)C[C@@H]1C	-25
Cc1ccc(S(=O)(=O)N(C)C[C@H]2Oc3ccc(NC(=O)Nc4ccc(C(F)(F)F)cc4)cc3C(=O)N([C@H](C)CO)C[C@H]2C)cc1	-93
C[C@@H]1CN([C@@H](C)CO)C(=O)c2cc(C#Cc3ccccc3F)cnc2O[C@@H]1CN(C)C(=O)C1CCOCC1	1
C[C@H](O)C#Cc1ccc2c(c1)O[C@@H](CN(C)Cc1ccc(-c3ccccc3)cc1)[C@@H](C)CN([C@@H](C)CO)S2(=O)=O	38*
CC(C)CC#Cc1cnc2c(c1)C(=O)N([C@H](C)CO)C[C@H](C)[C@@H](CN(C)C(=O)C1CCCCC1)O2	-10
COc1ccc(C(=O)Nc2ccc3c(c2)OC[C@@H](C)N(C)C[C@H](C)[C@@H](OC)CN(C)C3=O)cc1	0
C[C@H]1CN([C@@H](C)CO)S(=O)(=O)c2ccc(C#Cc3ccccc3)cc2O[C@H]1CN(C)S(=O)(=O)c1ccccc1F	4
CCCC(NS(=O)(=O)c1ccc(Br)cc1)C(=O)O (stereo unspecified)	36*
C/C=C/c1cnc2c(c1)C(=O)N([C@@H](C)CO)C[C@@H](C)[C@@H](CN(C)CC1CCOCC1)O2	0
O=C(Nc1ccccc1)N1C[C@H]2[C@@H](c3ccccc31)[C@@H](CO)N2C(=O)c1ccccn1	-132
C[C@H]1CN([C@@H](C)CO)S(=O)(=O)c2ccc(-c3ccc(C(=O)N(C)C)cc3)cc2O[C@H]1CN(C)C	5
C[C@H](O)C#Cc1ccc2c(c1)O[C@H](CN(C)Cc1ccc(-c3ccccc3)cc1)[C@@H](C)CN([C@H](C)CO)S2(=O)=O	49*
CCCC(O)C#Cc1cnc2c(c1)C(=O)N([C@H](C)CO)C[C@H](C)[C@H](CN(C)Cc1ccccc1)O2 (stereo partly specified)	-6
COc1ccc(-c2ccc3c(c2)O[C@H](CN(C)C(=O)Nc2ccccc2F)[C@H](C)CN([C@@H](C)CO)S3(=O)=O)cc1	32*
Cc1ccc(NC(=O)c2nc(C)n(-c3ccc([N+](=O)[O-])cc3)n2)cc1	43*
COc1cccc(-c2ccc3c(c2)O[C@@H](CN(C)C(=O)C2CCCCC2)[C@H](C)CN([C@@H](C)CO)S3(=O)=O)c1	-19
C[C@@H]1CN([C@@H](C)CO)S(=O)(=O)c2ccc(-c3ccc(F)cc3)cc2O[C@H]1CN(C)C(=O)C1CCOCC1	-1
C[C@@H]1CN([C@@H](C)CO)S(=O)(=O)c2ccc(C#CC3CC3)cc2O[C@@H]1CN(C)C(=O)C1CC1	15
CCS(=O)(=O)Nc1ccc2c(c1)C(=O)N(C)C[C@@H](OC)[C@H](C)CN[C@@H](C)CO2	-1
C[C@@H]1CN([C@H](C)CO)C(=O)c2cc(/C=C/c3ccccc3)cnc2O[C@@H]1CN(C)C(=O)c1cccc(F)c1	3
C[C@@H](O)C#Cc1ccc2c(c1)O[C@H](CN(C)C)[C@@H](C)CN([C@@H](C)CO)S2(=O)=O	3
C[C@H](CO)N1C[C@H](C)[C@@H](CN(C)CC2CCCCC2)Oc2c(NC(=O)C3CC3)cccc2C1=O	-114
C/C=C/c1cnc2c(c1)C(=O)N([C@@H](C)CO)C[C@@H](C)[C@@H](CN(C)S(=O)(=O)c1ccc(C)cc1)O2	-3
COc1ccc(-c2cnc3c(c2)C(=O)N([C@@H](C)CO)C[C@H](C)[C@@H](CN(C)Cc2ccccn2)O3)cc1	-2
SMILES	miR-122 inh
Cc1cc(C(=O)Nc2cccc3c2O[C@H](CN(C)Cc2ccc(C(F)(F)F)cc2)[C@@H](C)CN([C@H](C)CO)C3=O)n(C)n1	-276
C[C@@H]1CN([C@@H](C)CO)S(=O)(=O)c2ccc(C#Cc3ccccn3)cc2O[C@@H]1CN(C)Cc1ccc(F)cc1	-3
COc1cc(-c2nnc3sc(C4CCCCC4)nn23)cc(OC)c1OC	32*
C[C@H]1CN([C@@H](C)CO)C(=O)Cc2cc(NC(=O)Nc3ccc(C(F)(F)F)cc3)ccc2O[C@H]1CN(C)S(=O)(=O)c1ccc(F)cc1	-99
CCCNC(=O)N(C)C[C@H]1Oc2cc(-c3ccccc3)ccc2S(=O)(=O)N([C@H](C)CO)C[C@@H]1C	-32
COCC#Cc1ccc2c(c1)O[C@H](CN(C)C(C)=O)[C@@H](C)CN([C@@H](C)CO)S2(=O)=O	-2
COc1cccc(-c2cnc3c(c2)C(=O)N([C@@H](C)CO)C[C@@H](C)[C@@H](CN(C)C(=O)Nc2ccccc2F)O3)c1	1
C[C@@H]1CN([C@@H](C)CO)C(=O)c2cc(Br)cnc2O[C@H]1CN(C)Cc1cccc(F)c1	3
C[C@@H]1CN([C@H](C)CO)C(=O)c2cc(-c3ccncc3)cnc2O[C@H]1CN(C)C(=O)Cc1ccccn1	8
COc1ccccc1NC(=O)N(C)C[C@H]1Oc2ncc(C#CCC(C)C)cc2C(=O)N([C@@H](C)CO)C[C@@H]1C	-6
COc1cccc(-c2cnc3c(c2)C(=O)N([C@@H](C)CO)C[C@@H](C)[C@H](CN(C)Cc2ccccc2)O3)c1	-7
COc1ccc(C#Cc2ccc3c(c2)O[C@@H](CN(C)C(=O)NC2CCCCC2)[C@@H](C)CN([C@@H](C)CO)S3(=O)=O)cc1	-13
Cc1oc(-c2ccc(Cl)cc2)nc1CN1CCCC(C(=O)NCc2ccco2)C1 (stereo unspecified)	39*
COc1ccccc1C#Cc1cnc2c(c1)C(=O)N([C@H](C)CO)C[C@H](C)[C@@H](CN(C)C(=O)c1ccc3c(c1)OCO3)O2	35*
COCC#Cc1cnc2c(c1)C(=O)N([C@H](C)CO)C[C@H](C)[C@H](CN(C)S(=O)(=O)c1cccc(OC)c1)O2	7
COc1cccc(C2NC(=S)NC(C)=C2C(=O)c2ccccc2)c1OC (stereo unspecified)	-147
C[C@H]1CN([C@@H](C)CO)C(=O)c2cc(C#CC(C)(C)O)cnc2O[C@H]1CN(C)Cc1cncnc1	-109
Cc1ccc(-c2cnc3c(c2)C(=O)N([C@@H](C)CO)C[C@H](C)[C@H](CN(C)C(=O)c2ccncc2)O3)cc1	0
Cc1nn(Cc2ccccc2Cl)c2sc(C(=O)OC3CCCC3=O)cc12 (stereo unspecified)	36*
COCC#Cc1cnc2c(c1)C(=O)N([C@H](C)CO)C[C@@H](C)[C@H](CN(C)C(=O)Nc1ccc(OC)cc1)O2	6
C[C@H](CO)N1C[C@H](C)[C@H](CN(C)Cc2ccc(C(=O)Nc3ccccc3N)cc2)Oc2ccc(NS(=O)(=O)c3cccs3)cc2CC1=O	-104
COc1cccc(-c2cnc3c(c2)C(=O)N([C@@H](C)CO)C[C@H](C)[C@@H](CN(C)C(=O)Nc2ccccc2F)O3)c1	2
Cc1noc(C)c1S(=O)(=O)N(C)C[C@@H]1Oc2c(NC(=O)C3CCOCC3)cccc2C(=O)N([C@@H](C)CO)C[C@@H]1C	-96
C/C=C/c1ccc2c(c1)O[C@H](CN(C)C(=O)c1cccnc1)[C@@H](C)CN([C@@H](C)CO)S2(=O)=O	-13
N#CCc1c(C#N)c(N)nc(N2CCN(S(=O)(=O)c3ccccc3)CC2)c1C#N	36*
SMILES	miR-122 inh
CCCCN(CCCC)C(=O)CN(C)S(=O)(=O)c1ccc2c(c1)n(C)c(=O)c(=O)n2C	50*
N=c1c2c(-c3ccccc3)c(-c3ccccc3)n(Cc3ccccc3)c2ncn1CCO	40*
CC(C)C#Cc1ccc2c(c1)O[C@H](CN(C)Cc1ccncc1)[C@@H](C)CN([C@H](C)CO)S2(=O)=O	-15
COc1ccc(NC(=O)CN(C)C(=O)/C=C/c2ccc(OCc3ccccc3)cc2)cc1	43*
C[C@@H]1CN([C@H](C)CO)S(=O)(=O)c2ccc(C#CCC3CCCC3)cc2O[C@@H]1CN(C)C(=O)CC1CC1	-12
C[C@H]1CN([C@@H](C)CO)C(=O)c2cc(-c3cccc(C#N)c3)cnc2O[C@H]1CN(C)Cc1ccccc1	6

High-throughput results: PubChem BioAssay, Broad Institute
